Experimental data taken from PubChem BioAssay AID624054 (National Center for Advancing Translational Sciences (NCATS), 2012).
Activity calls are given as the source filed them.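 Rule for the calls: active = IC50 at or below 10 µM; inconclusive = IC50 above 10 µM but below 20 µM; inactive = IC50 of 20 µM or more.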

These molecules were tested against Neuropeptide S receptor (Homo sapiens) (UniProt Q6W5P4) (assay: Robust Characterization of cAMP Signal Transduction for Antagonists of the Neuropeptide S Receptor: SAR). Settings: CHO-NPSR cells, NPS-stimulated cAMP, TR-FRET.
Excerpt: Neuropeptide S receptor (NPSR), previously known as GPR154, is a recently de-orphanized G protein coupled receptor. Its endogenous ligand is the 20 amino acids peptide Neuropeptide S (NPS). […] NPS and its receptor are found in various tissues. Specifically they are highly expressed in brain areas that have been implicated in modulation of arousal, stress and anxiety. Central administration of NPS in mice produces an unusual profile of activity by inducing wakefulness and arousal, while at the same time suppressing anxiety. Therefore, NPSR may represent a novel drug target for the treatment of sleep and anxiety disorders. To identify NPSR antagonists, we developed a cell-based cAMP assay. NPS can stimulate the production of cAMP in Chinese hamster ovary cells stably expressing NPS receptor. This change in intracellular cAMP level can be detected by a homogeneous LANCE cAMP assay based on the TR-FRET (time resolved fluorescence resonance energy transfer) between a europium-labeled cAMP tracer complex and a cAMP-specific antibody labeled with Alexa Fluor 647. The europium-labeled cAMP tracer complex is formed by the tight interaction between Biotin-cAMP (b-cAMP) and streptavidin labeled with Europium-W8044 chelate (Eu-SA). Light pulse at 320 nm excites the europium of the cAMP tracer and the energy emitted is transferred to the Alexa molecule bound to the cAMP antibody, generating a TR-FRET signal at 665 nm. Residual energy from the europium will produce a light at 620 nm. The native unlabeled cAMP from cell lysates competes with the europium-cAMP tracer for antibody binding and reversely reduces the emission signal of Alexa by interrupting FRET between the two labeled molecules. Both emission signals from the FRET donor (620 nm) and the acceptor (665 nm) can be detected by a plate reader in the TRF mode. Expression of result in fluorescence ratio (665 nm/620 nm) helps to normalize differences due to cell density and reagent dispensing. This assay was successfully optimized to a 1536-well plate format. Select compounds from the primary screen (AID 1461) were chosen for confirmation based on potency, efficacy, SAR, and activity across other assays in PubChem and at NCGC. Other compounds are analogs of active compounds from the primary screen. […]
A Chinese hamster ovary (CHO) cell line stably expressing the NPS receptor (CHO-NPSR) was obtained from Dr. Heilig lab at NIAAA and maintained in F-12 Kaighn's media (Invitrogen, Carlsbad, CA, 21127) supplemented with 10 % FBS, 100 units/ml penicillin, 100 ug/ml streptomycin and 250 ug/ml geneticin at 37C, 5% CO2 in a humidified atmosphere. […] IC50 values were determined from concentration-response data modeled with the standard Hill equation. […]

Chain of Neuropeptide S receptor (Homo sapiens) (Q6W5P4 whole entry, looked up): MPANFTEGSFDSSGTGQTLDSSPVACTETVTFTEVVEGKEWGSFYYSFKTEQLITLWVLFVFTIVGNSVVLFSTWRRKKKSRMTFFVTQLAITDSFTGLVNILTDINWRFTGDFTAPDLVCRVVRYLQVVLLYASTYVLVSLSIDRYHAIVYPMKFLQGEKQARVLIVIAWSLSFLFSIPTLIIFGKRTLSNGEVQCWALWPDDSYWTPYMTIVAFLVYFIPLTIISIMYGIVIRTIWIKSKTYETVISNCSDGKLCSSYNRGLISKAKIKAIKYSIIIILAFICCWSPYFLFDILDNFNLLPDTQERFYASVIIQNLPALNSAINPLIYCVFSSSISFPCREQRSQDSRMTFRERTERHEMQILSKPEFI

SMILES	IC50
CCC(C)(CCN1CCOCC1)N(Cc1cc2ccccc2n(C)c1=O)C(=O)C1CCCCC1 (centres undefined)	0.0176 µM (active)
O=C1OC(c2ccccc2)(c2ccccc2)N2CCN(C(=O)NCc3ccc(F)cc3)CC12 (centres undefined)	0.208 µM (active)
COc1ccc(C2c3c(ncn(CCN4CCOCC4)c3=N)Oc3ccc4ccccc4c32)cc1OC (centres undefined)	0.296 µM (active)
Cc1c(P(=S)(c2ccccc2)c2ccccc2)[n+]2ccccc2n1C/C=C/c1ccccc1	0.0221 µM (active)
